This note sets out measurements from PubChem BioAssay (NCATS).

Results filed as inconclusive are left out. Some compounds were tested as several samples or in several runs, with calls that do not always agree. Activity calls are given as the source filed them. Unless noted, calls follow the shape of the dose curve; as a rule, active = well fitted curve in the direction sought with a large enough effect; inconclusive = small, poorly fitted or top-dose-only effect, or another doubt; inactive = no such curve, though single readings can be large; an effect the other way counts as inactive or inconclusive.

Assay [1] deals with Ubiquitin carboxyl-terminal hydrolase 2 (Homo sapiens) (UniProt O75604). Briefly: qHTS Validation Assay for Inhibitors of Ubiquitin-specific Protease USP2a Using CHOP2 as the Reporter (AID 463106). The procedure, abridged:
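Inhibition is expressed relative to NEM as the full-inhibition control, with concentration-response curves classed by fit quality, magnitude and activity. Enzyme (USP2 core, 10nM) meets 25nM Ub-CHOP2 after compound preincubation; readings are taken at 60min.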
On the technique in general: Quantitative high-throughput screening tests each substance at several concentrations.

Assay [2] has as its target Tumor susceptibility gene 101 protein (Homo sapiens) (UniProt Q99816). Briefly: qHTS Validation Assay for Iinhibitors of HIV-1 Budding by Blocking the Interaction of PTAP/TSG101 (AID 485342; calls by dose curve). The method, boiled down:
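Tsg101 binding domain (10 uM) with FITC-labeled PTAP peptide (50 nM) in HEPES pH 7.5 buffer, 20 min at r.t. with compounds. Binding measured by fluorescence polarization.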

Assay [3] concerns the target Beta-2 adrenergic receptor (Homo sapiens) (UniProt P07550). Briefly: qHTS validation assay of beta-arrestin-biased ligands of beta2-adrenergic receptor (AID 485366). The procedure, abridged:
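Compound series up to 46 microM applied to beta2-AR/beta-arrestin Tango cells, 18 hr, 37 degrees C, 5% CO2. Read-out: tTA-driven luciferase luminescence, converted to %Activity; concentration-response curves assigned curve classes.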

Assay [4] deals with Thioredoxin reductase 1, cytoplasmic (Rattus norvegicus) (UniProt O89049). Briefly: qHTS Assay for Substrates of Mammalian Selenoprotein Thioredoxin Reductase 1 (TrxR1) (AID 488772).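 Also: series mostly up to about 57 µM; a drop in NADPH fluorescence below the no-compound background marks a TrxR1 substrate.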 The method, boiled down: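 In this dual-purpose format, potential substrates are identified from the first fluorescence read after selenite addition, not from the 8-minute delta. Rat enzyme is preincubated with NADPH and then with compound at ~22 deg C.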

For assay [5] the target is unchanged. As to the kind of experiment: qHTS Assay for Inhibitors of Mammalian Selenoprotein Thioredoxin Reductase 1 (TrxR1) (AID 488773).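 Also: drop in NADPH fluorescence over an 8 min run after selenite addition; series mostly up to about 57 µM; nearly all actives have a fitted effect of over 40% in size.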 As to conditions: Potency: inhibition. The procedure, abridged: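 Inhibition is scored from the loss of NADPH fluorescence between first and last reads of an 8-min kinetic run. Selenite (400 uM) was the substrate, added after 15 min compound preincubation at room temperature.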

Assay [6] concerns the target Flap endonuclease 1 (Homo sapiens) (UniProt P39748). As to the kind of experiment: qHTS Validation Assay for the Inhibitors of Human Flap endonuclease 1 (FEN1) (AID 488816). The method, boiled down:
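Steps: add FEN1 (10 nM reagent) or buffer only; pin compounds; hold 15 min at room temperature; start with substrate, 50 nM final; read at 0 and 15 min; correct, normalize and fit a four-parameter Hill curve.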

Assay [7] has as its target M-phase phosphoprotein 8 (Homo sapiens) (UniProt Q99549). Briefly: qHTS Validation Assay for Inhibitors for MPP8 Chromodomain Interactions with Methylated Histone Tails (AID 488949). Also: nearly all actives have a fitted effect of over 55% in size. Also: potency is read from the fitted curve at half-maximal effect. The method, boiled down: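 MPP8 (50 nM) was pre-bound to 50 nM biotinylated H3(1-18)K9me3 peptide in PBS pH 7.4 with 0.01% Tween-20. Compounds were then added for 30 min at room temperature, and complex disruption was read by AlphaScreen with streptavidin donor and nickel-chelate acceptor beads.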

Assay [8] has as its target Chromobox protein homolog 1 (Homo sapiens) (UniProt P83916). As to the kind of experiment: qHTS Validation Assay for Inhibitors of HP1-beta Chromodomain Interactions with Methylated Histone Tails (AID 488953). Also: nearly all actives have a fitted effect of over 50% in size. Also: potency is read from the fitted curve at half-maximal effect. The procedure, abridged:
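AlphaScreen proximity readout: streptavidin donor and Ni-chelate acceptor beads, 10 ug/mL final, 30 min dark, RT. Complex of 50 nM HP1-beta and 50 nM b-H3(1-18)K9me3 formed 30 min, then compound-treated 30 min; PBS pH 7.4/0.01% Tween-20.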

Assay [9] concerns the target Methanococcus maripaludis chaperonin (MmCpn) (UniProt Q6LX38). Briefly: High-Throughput Screening for Modulators of Cytosolic Chaperonin Activity: MmCpn Primary Screen (AID 488978).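 Also: 50 nM MmCpn enzyme hydrolysing 30 µM ATP at 37 °C.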 The procedure, abridged: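 MmCpn at 50 nM final was preincubated 5 min at RT with compound. ATP was then added at 30 uM final for 10 min at 37 C. ADP formed was detected by Transcreener HTRF (665/590 nm).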

Assay [10] has as its target Transient receptor potential cation channel subfamily V member 1 (Homo sapiens) (UniProt Q8NER1). Briefly: HTS Assay for Compounds that Act as Enhancers of the Vanilloid Receptor 1 (AID 488979). The method, boiled down:
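TRPV1-expressing cells loaded with Fluo-8 calcium dye; compounds added and calcium influx read kinetically for 3 min (agonist phase), then capsaicin at EC20 added and read 2 min more for enhancement. Fluorescence ex 480/em 520 nm.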

The target in assay [11] is Thyrotropin receptor (Homo sapiens) (UniProt P16473). As to the kind of experiment: qHTS Assay for Antagonists of the Thyroid Stimulating Hormone Receptor (AID 488980). Also: series mostly up to about 58 µM. The procedure, abridged: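 TSHR-transfected HEK293 cells (2000/well) in HEPES-buffered HBSS with 70 uM RO 20-1724 were stimulated with 4 nM TSH (EC80, final) in the presence of compound. cAMP was measured by HTRF competition after lysis and 30 min at RT.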

For assay [12], the target named is D(1A) dopamine receptor (Homo sapiens) (UniProt P21728). As to the kind of experiment: HTS Assay for Allosteric Agonists of the Human D1 Dopamine Receptor: Primary Screen for Antagonists (AID 488983).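 Also: calcium flux response to an EC80 dopamine challenge measured with no-wash dye; nearly all actives have a fitted effect of over 65% in size.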 Also: potency is read from the fitted curve at half-maximal effect. The method, boiled down:
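Calcium flux readout, no-wash dye, inducible HEK293 T-REx D1 line (force-coupled). Compound added after 10 s baseline, 180 s kinetic read; then dopamine at EC80, further 180 s read.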

Assay [13] has as its target DNA polymerase III PolC-type (Bacillus subtilis (strain 168)) (UniProt P13267). As to the kind of experiment: qHTS Validation Assay for the Inhibitors of DNA Replication in Gram-Positive Bacteria (AID 485295).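 Also: PicoGreen fluorescence of double-stranded DNA made on primed circular M13 template; series mostly up to about 57 µM.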 The procedure, abridged:
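Reconstituted B. subtilis Pol III holoenzyme (PolC, beta clamp, SSB, primase) preincubated with compound, then M13Gori single-stranded circular template with dNTPs/NTPs added; room temperature reaction. Stopped with EDTA/PicoGreen; dsDNA fluorescence read, EDTA as full-inhibition control.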

Assay [14] has as its target ATP-dependent 6-phosphofructokinase (Trypanosoma brucei brucei) (UniProt O15648). As to the kind of experiment: qHTS Validation Assay to Find Inhibitors of T. brucei phosphofructokinase (AID 485368). The method, boiled down: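 qHTS format, up to 57 uM. PFK 1.25 nM; F6P 0.5 mM; ATP 0.1 mM; 5 mM MgCl2, 0.01% Tween20, 0.1% BSA; 0.1 M TEA pH 8.0; 45 min RT; ADP-Glo readout; no-enzyme control = full inhibition.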

Assay [15] is described as follows: High Content Imaging Cell-Based qHTS for Inhibitors of the mTORC1 Signaling Pathway in MEF Cells (AID 2667).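 Also: Tsc2-/- p53-/- MEFs stably re-expressing wild-type Tsc2 exposed 24 h; series mostly up to about 38 µM.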 The method, boiled down:
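Fixed-cell imaging of phospho-S6 (Ser235/236, Alexa-488) after 24 hrs of compound treatment at 37 degree Celsius. Signal was normalized to Hoechst, and thresholds from the highest and lowest wells split cells into % active versus % non-active.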

Assay [16] in a line: Cytometry Cell-Based qHTS for Inhibitors of the mTORC1 Signaling Pathway in MEF cells (AID 2668).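 Also: Tsc2-/- p53-/- mouse embryonic fibroblasts stably re-expressing wild-type Tsc2; percent cells positive for phospho-rpS6 Ser235/236 relative to propidium iodide stain; series mostly up to about 38 µM.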 The procedure, abridged: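 MEFs (Tsc2-/-, p53-/- stably expressing WT Tsc2) treated 24 h at 37 degree Celsius, fixed, stained with Alexa-488 anti-phospho-rpS6 Ser235/236 and propidium iodide; Acumen laser scanning. Reported as % positive cells, phospho-S6 normalized to PI.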
Assay [17] is described as follows: Validation screen for small molecules that induce DNA re-replication in MCF 10A normal breast cells (AID 463097). Also: nearly all actives have a fitted effect of over 60% in size. Also: potency is read from the fitted curve at half-maximal effect. The method, boiled down: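 MCF 10A cells exposed to compound 48 hr at 37 C, 5% CO2, then Hoechst-stained 40 min. Laser-scanning imaging of nuclear DNA content (405 nm ex, 500-530 nm em); re-replication scored as rise in nuclei with elevated fluorescence intensity.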

Assay [18] is described as follows: qHTS Validation Assay to Find Inhibitors of Chronic Active B-Cell Receptor Signaling (AID 485345; active = well fitted curve in the direction sought with a large enough effect in the main read-out, with a control signal flat, not every such curve was filed as active). The method, boiled down:
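TMD8 ABC-DLBCL cells with dox-inducible green luciferase–IκBα fusion and red native luciferase; compounds 46 uM–3 nM, 4 h at 37C with doxycycline in 0.5% FBS IMDM. Green/red ratio normalized to basal and 10 uM MG-132.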

The nature of assay [19]: Quantitative high throughput screen for delayed death inhibitors of the malarial parasite plastid, 48 hour incubation (AID 488752). Also: nearly all actives have a fitted effect of over 65% in size. Also: potency is read from the fitted curve at half-maximal effect. The procedure, abridged:
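Luciferase-expressing P. falciparum in RBCs, 2% Hct, 0.1% parasitemia final; RPMI 1640 + 0.5% Albumax; 48 h, 37 C, 5% CO2; luminescence readout, signal drop = growth inhibition.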

Sequence of Chromobox protein homolog 1 (Homo sapiens) (P83916 whole entry, looked up): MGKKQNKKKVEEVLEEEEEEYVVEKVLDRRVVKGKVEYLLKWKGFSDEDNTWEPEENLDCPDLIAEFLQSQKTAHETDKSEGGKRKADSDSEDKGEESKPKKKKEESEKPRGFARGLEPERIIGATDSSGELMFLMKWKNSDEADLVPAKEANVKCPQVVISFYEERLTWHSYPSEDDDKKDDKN
Sequence of Thioredoxin reductase 1, cytoplasmic (Rattus norvegicus) (O89049 whole entry, looked up): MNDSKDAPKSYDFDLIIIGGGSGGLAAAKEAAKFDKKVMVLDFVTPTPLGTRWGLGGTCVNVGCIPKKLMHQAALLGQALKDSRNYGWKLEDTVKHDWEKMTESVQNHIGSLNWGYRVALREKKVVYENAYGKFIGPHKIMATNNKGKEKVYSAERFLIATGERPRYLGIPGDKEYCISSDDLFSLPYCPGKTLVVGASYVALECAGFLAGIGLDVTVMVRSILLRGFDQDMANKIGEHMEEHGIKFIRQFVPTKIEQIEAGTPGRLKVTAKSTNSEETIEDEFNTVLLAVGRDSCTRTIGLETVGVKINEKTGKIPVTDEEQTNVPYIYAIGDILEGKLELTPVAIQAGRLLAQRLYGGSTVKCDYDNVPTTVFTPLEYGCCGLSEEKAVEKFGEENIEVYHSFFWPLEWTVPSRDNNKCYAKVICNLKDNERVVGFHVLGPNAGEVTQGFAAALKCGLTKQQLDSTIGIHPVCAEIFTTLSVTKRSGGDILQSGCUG
Sequence of Ubiquitin carboxyl-terminal hydrolase 2 (Homo sapiens) (O75604 whole entry, looked up): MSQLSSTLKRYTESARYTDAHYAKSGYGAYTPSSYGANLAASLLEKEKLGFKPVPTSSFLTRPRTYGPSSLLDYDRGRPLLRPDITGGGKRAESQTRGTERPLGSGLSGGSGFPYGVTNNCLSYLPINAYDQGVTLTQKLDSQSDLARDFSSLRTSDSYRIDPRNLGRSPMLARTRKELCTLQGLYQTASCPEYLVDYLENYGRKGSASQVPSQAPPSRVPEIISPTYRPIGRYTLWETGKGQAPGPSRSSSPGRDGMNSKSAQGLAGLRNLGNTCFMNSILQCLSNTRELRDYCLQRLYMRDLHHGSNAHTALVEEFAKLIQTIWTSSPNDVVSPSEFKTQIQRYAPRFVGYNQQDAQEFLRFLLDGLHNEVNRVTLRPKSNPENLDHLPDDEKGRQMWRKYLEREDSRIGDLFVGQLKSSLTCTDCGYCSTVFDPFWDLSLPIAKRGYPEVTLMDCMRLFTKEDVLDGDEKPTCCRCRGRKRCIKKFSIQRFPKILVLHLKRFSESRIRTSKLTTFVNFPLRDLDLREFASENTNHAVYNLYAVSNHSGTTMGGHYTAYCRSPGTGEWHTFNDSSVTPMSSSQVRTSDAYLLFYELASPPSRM
Sequence of D(1A) dopamine receptor (Homo sapiens) (P21728 whole entry, looked up): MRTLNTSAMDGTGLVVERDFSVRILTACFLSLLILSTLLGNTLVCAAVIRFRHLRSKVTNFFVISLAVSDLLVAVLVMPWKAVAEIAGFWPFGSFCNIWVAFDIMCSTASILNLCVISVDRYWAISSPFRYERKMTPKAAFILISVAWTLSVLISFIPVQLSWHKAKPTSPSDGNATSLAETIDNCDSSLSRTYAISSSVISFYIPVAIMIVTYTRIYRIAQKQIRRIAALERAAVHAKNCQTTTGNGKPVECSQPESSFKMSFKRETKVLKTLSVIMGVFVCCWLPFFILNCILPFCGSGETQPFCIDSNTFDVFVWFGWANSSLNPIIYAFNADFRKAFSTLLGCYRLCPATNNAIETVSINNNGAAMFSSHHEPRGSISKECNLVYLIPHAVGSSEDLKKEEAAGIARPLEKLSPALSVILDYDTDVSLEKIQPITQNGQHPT
Sequence of DNA polymerase III PolC-type (Bacillus subtilis (strain 168)) (P13267 whole entry, looked up): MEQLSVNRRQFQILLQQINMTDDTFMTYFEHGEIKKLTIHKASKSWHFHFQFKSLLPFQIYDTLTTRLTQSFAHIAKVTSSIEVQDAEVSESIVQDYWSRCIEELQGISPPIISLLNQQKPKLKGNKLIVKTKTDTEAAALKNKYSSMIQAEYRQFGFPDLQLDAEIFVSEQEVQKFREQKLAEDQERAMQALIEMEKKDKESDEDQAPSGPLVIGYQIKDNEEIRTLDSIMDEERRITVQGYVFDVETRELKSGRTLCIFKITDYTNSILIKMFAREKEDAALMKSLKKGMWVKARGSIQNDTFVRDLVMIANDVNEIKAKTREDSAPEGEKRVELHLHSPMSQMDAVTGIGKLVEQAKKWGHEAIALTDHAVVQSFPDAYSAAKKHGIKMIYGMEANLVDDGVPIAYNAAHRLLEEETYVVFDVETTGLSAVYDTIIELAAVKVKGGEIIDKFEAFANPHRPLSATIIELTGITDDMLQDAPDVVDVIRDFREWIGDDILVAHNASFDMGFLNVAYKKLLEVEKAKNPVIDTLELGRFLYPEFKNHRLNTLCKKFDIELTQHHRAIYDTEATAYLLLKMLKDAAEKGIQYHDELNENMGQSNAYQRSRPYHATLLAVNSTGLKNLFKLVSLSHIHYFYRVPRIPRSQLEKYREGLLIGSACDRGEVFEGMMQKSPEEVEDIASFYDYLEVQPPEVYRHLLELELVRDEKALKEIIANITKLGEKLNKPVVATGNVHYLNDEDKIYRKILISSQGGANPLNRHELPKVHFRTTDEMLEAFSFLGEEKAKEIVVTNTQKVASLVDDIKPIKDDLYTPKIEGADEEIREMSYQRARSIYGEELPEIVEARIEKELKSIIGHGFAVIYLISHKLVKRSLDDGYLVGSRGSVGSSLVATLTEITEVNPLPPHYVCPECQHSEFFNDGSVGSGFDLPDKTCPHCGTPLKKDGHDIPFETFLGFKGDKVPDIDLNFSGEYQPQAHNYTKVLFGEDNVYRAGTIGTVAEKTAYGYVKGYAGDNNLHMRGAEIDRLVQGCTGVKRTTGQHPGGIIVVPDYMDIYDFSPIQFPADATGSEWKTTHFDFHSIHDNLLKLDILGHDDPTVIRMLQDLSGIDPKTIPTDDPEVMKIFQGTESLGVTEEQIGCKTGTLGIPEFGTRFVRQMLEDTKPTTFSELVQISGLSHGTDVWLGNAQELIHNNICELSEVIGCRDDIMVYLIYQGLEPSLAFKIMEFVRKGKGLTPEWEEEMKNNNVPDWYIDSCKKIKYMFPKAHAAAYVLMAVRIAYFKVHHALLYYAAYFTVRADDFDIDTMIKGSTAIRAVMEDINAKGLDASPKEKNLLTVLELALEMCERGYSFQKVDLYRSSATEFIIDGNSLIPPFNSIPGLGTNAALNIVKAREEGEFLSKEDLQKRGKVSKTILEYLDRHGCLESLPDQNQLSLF
Sequence of ATP-dependent 6-phosphofructokinase (Trypanosoma brucei brucei) (O15648 whole entry, looked up): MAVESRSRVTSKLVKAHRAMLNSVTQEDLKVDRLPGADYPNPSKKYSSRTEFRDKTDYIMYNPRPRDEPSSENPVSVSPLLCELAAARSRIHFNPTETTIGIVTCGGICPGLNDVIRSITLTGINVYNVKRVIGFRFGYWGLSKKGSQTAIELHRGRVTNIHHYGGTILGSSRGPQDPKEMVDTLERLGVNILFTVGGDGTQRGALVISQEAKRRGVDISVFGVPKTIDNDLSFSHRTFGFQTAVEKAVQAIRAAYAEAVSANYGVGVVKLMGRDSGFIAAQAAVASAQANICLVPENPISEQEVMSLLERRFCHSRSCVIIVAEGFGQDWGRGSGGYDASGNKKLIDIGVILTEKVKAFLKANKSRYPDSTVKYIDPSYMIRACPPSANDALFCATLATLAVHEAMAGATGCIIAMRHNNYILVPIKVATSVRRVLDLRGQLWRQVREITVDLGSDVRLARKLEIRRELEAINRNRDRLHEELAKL
Sequence of Beta-2 adrenergic receptor (Homo sapiens) (P07550 whole entry, looked up): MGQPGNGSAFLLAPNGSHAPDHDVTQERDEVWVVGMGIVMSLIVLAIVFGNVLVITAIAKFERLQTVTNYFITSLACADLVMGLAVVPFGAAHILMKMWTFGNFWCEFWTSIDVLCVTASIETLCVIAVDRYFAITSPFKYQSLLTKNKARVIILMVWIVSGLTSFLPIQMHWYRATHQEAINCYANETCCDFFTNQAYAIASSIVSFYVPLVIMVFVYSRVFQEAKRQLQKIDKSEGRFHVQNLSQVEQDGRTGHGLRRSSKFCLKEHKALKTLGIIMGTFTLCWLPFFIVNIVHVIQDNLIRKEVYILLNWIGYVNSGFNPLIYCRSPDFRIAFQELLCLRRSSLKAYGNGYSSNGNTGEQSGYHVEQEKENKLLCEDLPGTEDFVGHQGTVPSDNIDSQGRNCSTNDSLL
Sequence of Thyrotropin receptor (Homo sapiens) (P16473 whole entry, looked up): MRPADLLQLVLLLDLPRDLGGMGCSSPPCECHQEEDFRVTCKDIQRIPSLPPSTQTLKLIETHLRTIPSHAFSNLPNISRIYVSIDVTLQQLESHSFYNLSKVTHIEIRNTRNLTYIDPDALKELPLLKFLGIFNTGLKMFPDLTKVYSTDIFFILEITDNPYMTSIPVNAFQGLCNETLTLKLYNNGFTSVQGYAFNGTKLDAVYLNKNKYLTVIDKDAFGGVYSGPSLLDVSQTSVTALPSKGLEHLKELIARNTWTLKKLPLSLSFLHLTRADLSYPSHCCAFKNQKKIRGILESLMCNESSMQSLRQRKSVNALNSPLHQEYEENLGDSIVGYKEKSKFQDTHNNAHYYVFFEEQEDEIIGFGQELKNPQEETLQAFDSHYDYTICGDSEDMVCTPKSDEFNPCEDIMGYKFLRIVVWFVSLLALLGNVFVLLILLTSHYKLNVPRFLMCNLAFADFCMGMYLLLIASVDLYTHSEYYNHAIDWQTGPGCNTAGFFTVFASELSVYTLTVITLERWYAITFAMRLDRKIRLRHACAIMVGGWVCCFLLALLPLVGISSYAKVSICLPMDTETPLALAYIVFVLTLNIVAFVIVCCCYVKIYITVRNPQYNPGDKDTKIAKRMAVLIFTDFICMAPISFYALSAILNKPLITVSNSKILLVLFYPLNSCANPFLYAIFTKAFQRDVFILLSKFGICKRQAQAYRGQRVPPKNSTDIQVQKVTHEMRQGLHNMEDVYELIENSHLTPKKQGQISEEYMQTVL

On to `COc1cccc2c1[C@@H]1CN(CCCCn3c(=O)[nH]c4c(sc5ncc(-c6ccccc6)nc54)c3=O)C[C@@H]1CO2`, for which the result in assay [1], in [2], in assay [3], in [4], in assay [6] and in assay [9] was inactive. The outcome in assay [10] and in assay [11] was inactive. The Potency entry in [5] and in [12] was “inactive” throughout. Besides, the Potency is 20 µM (active) in [7] and 22.4 µM (active) in [8].

With `Clc1ccc2c(c1)N=C(N1CCNCC1)c1ccccc1N2`, the compound was called inactive in assay [1], in assay [13], in assay [2], in [3], in assay [4] and in assay [6]. Further, in [9], the compound was classed as inactive. For the same compound, the Potency result in assay [14], in assay [7] and in assay [8] was “inactive” each time. Moreover, in assay [12], the Potency is 0.562 µM (active).

Consider `O=C1NC(c2cccc([N+](=O)[O-])c2)=CCN1c1ccccc1O`, for which the outcome in [15], in assay [16], in assay [1], in assay [13], in assay [2] and in assay [18] was inactive. The outcome in [3], in assay [4], in [6], in assay [9], in [10] and in [11] was inactive. Moreover, the Potency entry in [17], in [19], in assay [5], in [7], in assay [8] and in assay [12] was “inactive” throughout.

With `O=[N+]([O-])c1ccc(-c2nc(-c3ccc(F)cc3)c(-c3ccncc3)[nH]2)cc1`, the Potency is 12.6 µM (active) in assay [17]; 10.4 µM (active) in assay [19]; 22.4 µM (active) and inactive in [7]; 31.6 µM (active) in assay [8]. Further, the outcome in assay [1], in [13], in assay [2], in assay [3], in [4] and in assay [6] was inactive. Moreover, the outcome in assay [9], in assay [10] and in [11] was inactive. Further, the Potency entry in [14], in assay [5] and in [12] was “inactive” each time.

`COC(=O)C1=CO[C@@H](O)[C@@H]2C(CO)=CC[C@H]12`: the call in assay [15], in [16], in assay [1], in assay [13], in assay [2] and in [18] was inactive. The outcome in assay [3], in [6] and in assay [9] was inactive. Also, the Potency entry in [14], in assay [5], in [7], in assay [8] and in [12] was “inactive” throughout.

Regarding `O=C1NC(=O)/C(=C/c2ccc3c(c2)OC(F)(F)O3)S1`, the result in assay [15], in assay [16], in [1], in assay [13], in assay [2] and in assay [3] was inactive. The call in [4], in [6] and in assay [9] was inactive. In addition, the Potency result in [14], in assay [5], in assay [7] and in assay [12] was “inactive” throughout.

In the case of `COc1ccccc1N1CCN(CCN2C(=O)CC3(CCCC3)CC2=O)CC1`, the result in [15], in assay [16], in assay [1], in assay [13], in assay [2] and in [18] was inactive. For the same compound, the compound was called inactive in [3], in assay [4], in [6], in [9], in assay [10] and in assay [11]. Also, the Potency result in assay [17], in [14], in assay [19], in [5], in assay [7] and in [8] was “inactive” each time. In addition, the Potency result in [12] is “inactive”.

As to `N[C@@H](Cn1ccc(=O)c(O)c1)C(=O)O`, the result in assay [15], in assay [16], in assay [1], in [13], in assay [2] and in [18] was inactive. For the same compound, the result in assay [3], in [4], in assay [6] and in assay [9] was inactive. Moreover, the Potency entry in assay [5], in assay [7], in assay [8] and in [12] was “inactive” each time.

As to `CCN(CC)CCNC(=O)c1ccc(NS(C)(=O)=O)cc1`, the call in [15], in assay [16], in assay [1], in assay [13], in assay [2] and in assay [18] was inactive. Also, the call in [3], in assay [4], in [6] and in assay [9] was inactive. The Potency result in [14], in assay [5], in assay [7], in [8] and in assay [12] was “inactive” each time.
